Screening results from PubChem.
A selection: hits, their analogues and other compounds. The true share with any hit is near 3.8%.
Gli-Sufu antag – blocks Gli-Sufu signaling in a luciferase reporter | Sufu-KO-LIGHT fibroblasts, Gli luciferase reporter luminescence | inhibition, % at 5 µM | 0.74% of 340,000 active | AID 588413;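 active means inhibition above about 55%, limit read from the data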;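 further: 0% = DMSO-treated cells and 100% = wells with medium but no cells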
Mdm2 MdmX PPI – human Mdm2/MdmX binding inhibition; inhibition, % at 8 µM; SaOS-2 split-luciferase Mdm2/MdmX complementation, luminescence; O15151+Q00987; AID 485346; 3% of 330,000 active;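 active means inhibition of at least 50% at 8 µM in the primary screen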
Target sequence (O15151 whole entry, looked up): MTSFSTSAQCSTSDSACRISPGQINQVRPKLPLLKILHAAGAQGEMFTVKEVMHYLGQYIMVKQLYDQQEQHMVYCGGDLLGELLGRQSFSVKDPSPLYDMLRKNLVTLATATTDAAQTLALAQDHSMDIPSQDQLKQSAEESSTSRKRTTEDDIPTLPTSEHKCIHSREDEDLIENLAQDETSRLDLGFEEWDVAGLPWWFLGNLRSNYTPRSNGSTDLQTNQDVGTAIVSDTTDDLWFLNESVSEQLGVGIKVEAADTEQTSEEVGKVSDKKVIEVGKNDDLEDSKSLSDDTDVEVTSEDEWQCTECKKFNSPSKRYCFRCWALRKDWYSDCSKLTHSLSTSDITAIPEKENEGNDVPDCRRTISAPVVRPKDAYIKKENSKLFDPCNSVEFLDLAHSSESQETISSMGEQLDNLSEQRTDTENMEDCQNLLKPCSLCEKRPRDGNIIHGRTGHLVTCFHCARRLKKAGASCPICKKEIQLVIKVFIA
Target sequence (Q00987 whole entry, looked up): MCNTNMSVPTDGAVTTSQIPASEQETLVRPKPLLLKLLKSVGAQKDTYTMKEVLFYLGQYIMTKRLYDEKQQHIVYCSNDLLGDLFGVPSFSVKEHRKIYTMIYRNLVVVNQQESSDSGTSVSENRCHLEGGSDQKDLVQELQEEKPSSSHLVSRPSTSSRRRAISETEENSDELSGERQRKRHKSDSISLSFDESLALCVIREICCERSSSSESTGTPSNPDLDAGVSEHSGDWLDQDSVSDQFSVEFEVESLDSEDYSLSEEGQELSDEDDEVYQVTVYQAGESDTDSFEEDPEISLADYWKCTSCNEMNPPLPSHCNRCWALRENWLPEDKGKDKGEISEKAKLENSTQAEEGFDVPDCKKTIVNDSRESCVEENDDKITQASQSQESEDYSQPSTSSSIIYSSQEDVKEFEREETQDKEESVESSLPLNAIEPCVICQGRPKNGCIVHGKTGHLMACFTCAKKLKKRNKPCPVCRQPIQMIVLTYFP
697 NFkB inh – lowers PMA/ionomycin-induced NF-kB signal in 697 B cells; 697 B-cell NF-kB luciferase reporter, 16 h; inhibition, % at 4 µM; 0.33% of 330,000 active; AID 435022; in the data active means inhibition above about 35%
Jurkat NFkB inh – inhibitors of the PMA/ionomycin-induced NF-kB reporter in Jurkat cells | PMA/ionomycin-induced NF-kB luciferase reporter, luminescence | 0.53% of 330,000 active | inhibition, % at 4 µM; in the data active means inhibition above about 50%
Shn3 inh set2 – reduces Shn3 3'UTR luciferase signal in osteoblasts | Clone20 osteoblast Shn3 3'UTR firefly luciferase, 24 h | inhibition, % at 12.5 µM | 0.52% of 360,000 active | AID 588674;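 active means mean inhibition of at least 75% with every replicate also reaching 75%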;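 further: 0% = median of neutral control wells and 100% = pilot-screen positive control compound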
Mdm2 MdmX conf – confirmation of human Mdm2/MdmX interaction inhibitors | AID 489028 | 55% of 10,000 active | inhibition, % at 8 µM | shares compounds with Mdm2 MdmX PPI | Mdm2-MdmX binding, luminescent assay; in the data active means inhibition above about 40%
Full FLuc ctr – counter-screen for Mdm2/MdmX inhibitors: full-length luciferase | shares compounds with Mdm2 MdmX PPI | SaOS-2 full-length luciferase counterscreen, luminescence | inhibition, % at 8 µM | 77% of 6,200 active | AID 504607;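 active means mean inhibition at 8 µM reaching about 37%, which flags the compound as non-specific, limit read from the data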;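 further: p53-null SaOS-2 cells with luciferase driven by a doxycycline-inducible promoter; compound on cells about two nights before reading with doxycycline added after day one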
Active calls of the source: *; / = no result shown.

SMILES	Gli-Sufu antag	Mdm2 MdmX PPI	697 NFkB inh	Jurkat NFkB inh	Shn3 inh set2	Mdm2 MdmX conf	others
NC1=NC[C@H](Cc2ccccc2)N1CCCCC1CCCCC1	58*	78*	-42	3	64	30
COc1ccc(NC(=O)CNC(=O)c2sc3ccccc3c2Cl)c(OC)c1	4	77*	7	-5	-8	8
COc1cccc(/C=N/NC(=O)c2nc(-c3ccccc3)cc(-c3ccccc3)n2)c1	3	42	22	-11	13	/
O=[N+]([O-])c1cc(S(=O)(=O)C(F)(F)F)ccc1Sc1nc2ccccc2s1	3	96*	-7	-2	98*	10
CC(=O)c1ccc(N2CCN(S(=O)(=O)c3ccc4c(c3)CCC(=O)N4)CC2)cc1	/	/	/	/	23	/
C=CCN1C(=O)c2ccc(C(=O)N(C)CC(=O)Nc3c(C)cccc3C)cc2C1=O	1	4	-7	6	8	/
COc1ccc2[nH]c3nc(SCc4nnc(-c5ccccc5)o4)nnc3c2c1	-1	10	-31	19	12	/
Cc1cc(NC(=O)c2cc(-c3ccccn3)nc3ccc(Br)cc23)no1	2	66*	-8	4	12	23
CCCC(C)NC(=O)c1cc(S(=O)(=O)N2CCCCCC2)ccc1OC (stereo not given)	-1	22	12	-9	16	/
O=C(CN1C(=O)NC2(CCCC2)C1=O)NCCc1ccccc1	-3	15	7	0	-2	/
Cc1ccc(-c2nc3ccccc3o2)cc1NC(=O)Cc1cccs1	-3	22	6	7	1	/
CC(=O)Oc1c(I)cc(I)cc1C(=O)Nc1ccc(Cl)cc1	16	90*	-39	-5	4	53*	Full FLuc ctr=19
Cc1ccc(C(=O)N2[C@@H]3CN(C)C(=O)[C@@]2(Cc2ccccc2)[C@H]2C(=O)N(Cc4ccccc4)C(=O)[C@@H]32)cc1	-3	/	/	/	8	/
COc1ccc(Cl)cc1C(=O)NC(=S)Nc1cc(-c2nc3ccccc3[nH]2)ccc1C	9	76*	-52	-50	10	1
CC(Oc1ccc(Br)cc1)C(=O)Nc1nnc(C2CC2)s1 (stereo not given)	-2	10	1	3	13	/
O=C(COc1cccc2ccccc12)N/N=C/c1ccccc1OCc1ccc(C(=O)O)cc1	-11	-21	16	4	-1	/
Oc1ccc(C[C@H]2CNCCN2CCCCC2CCCCC2)cc1	0	72*	-10	1	-26	11
CC(=O)Nc1ccc(-c2cc(-c3ccccc3)nc(-c3ccccc3)n2)cc1	1	56*	-37	0	-6	47*	Full FLuc ctr=92*
Cc1nn(-c2cccc(Cl)c2)nc1C(=O)O	0	9	7	-6	6	/
CCCCCc1ccc(OCCCC[n+]2ccccc2)c(CCCCC)c1	83*	87*	13	45	90*	77*	Full FLuc ctr=25
Nc1nc(C2CCOCC2)cs1	3	20	6	-1	5	/
CCSc1nc(N)c(C#N)c(-c2ccccc2Cl)c1C#N	-5	50*	0	7	4	38	Full FLuc ctr=66*
Cc1c(C(=O)Nc2ccc(Cl)cc2)c2ccccn2c1C(=O)c1ccccc1	2	59*	15	1	19	0
COc1cc(NC(=O)CSc2nnnn2C2CCCC2)cc(OC)c1	25	-11	14	5	-2	/
Cc1cc(C)c(C(=O)COC(=O)c2cc([N+](=O)[O-])ccc2NCCO)cc1C	-32	33	8	-4	8	/
SMILES	Gli-Sufu antag	Mdm2 MdmX PPI	697 NFkB inh	Jurkat NFkB inh	Shn3 inh set2	Mdm2 MdmX conf	others
COc1cc2c3nnc(-c4ccc(F)cc4)c-3cn(Cc3ccccc3)c2cc1OC	5	100*	-15	-5	24	94*	Full FLuc ctr=57*
C=CCc1cccc(/C=N/NC(=O)C[n+]2ccccc2)c1O	4	7	2	11	1	/
C[C@@H]1CN([C@H](C)CO)C(=O)c2cc(NS(=O)(=O)c3ccc(F)cc3)ccc2O[C@@H]1CN(C)Cc1ccc(Cl)c(Cl)c1	-5	78*	-11	-12	18	57*	Full FLuc ctr=50*
CC(=O)c1c(C)[nH]c(C(=O)Nc2ccc(Cl)c(S(=O)(=O)N3CCOCC3)c2)c1C	29	59*	13	2	14	34
O=C(Nc1nc(-c2ccccn2)cs1)c1cc2ccccc2o1	-35	52*	-21	-20	-13	55*	Full FLuc ctr=53*
CC(O)/C=C/c1ccc2ccccc2n1 (stereo not given)	-4	60*	12	-8	-3	22
CN(C)CCOc1ccc(-c2c(-c3ccsc3)sc3ccccc23)cc1	17	93*	21	-2	-5	33
NS(=O)(=O)c1ccc(NC(=O)c2cc(-c3cccs3)nc3ccccc23)cc1	-5	87*	12	-9	49	30
CN(c1cccc(Cl)c1)S(=O)(=O)c1cccc(C(=O)Nc2nc3ccccc3[nH]2)c1	17	81*	-30	9	30	36	Full FLuc ctr=58*
COc1ccc(-c2sc3cc(OC)c(OC)cc3c2-c2ccc(O)cc2)cc1	17	53*	-16	-8	-1	32
Cc1[nH]c(=O)c(C(=O)/C=C/c2ccccc2F)c2c1CCCC2	3	80*	1	8	6	99*	Full FLuc ctr=53*
O=c1c2ccccc2[nH]c(=S)n1CCCN1CCN(c2ccccc2F)CC1	-15	66*	-50	-3	4	36	Full FLuc ctr=81*
CCC(C)[C@H]1CN=C(N)N1CCc1cc(C(F)(F)F)cc(C(F)(F)F)c1 (stereo not given in full)	37	60*	-8	-18	14	29
Fc1ccc(Oc2nc(-c3ccccn3)nc3ccccc23)cc1	-29	57*	-35	-10	0	5
CCNc1nc(NC(C)C)nc(Oc2ccc(OCc3ccccc3)nn2)n1	1	28	7	-1	-2	/
Cc1c(C(=O)N2CCCCC2)nn(-c2ccc(Cl)cc2)c(=O)c1C#N	6	-2	-8	-7	-18	/
COc1ccc(C2c3[nH]c4ccccc4c3C[C@H]3C(=O)N(C4CCN(Cc5ccccc5)CC4)CC(=O)N23)cc1OC (stereo not given in full)	11	27	11	7	7	/
